# Assay results reported in PubChem BioAssay AID588473 (Sanford-Burnham Center for Chemical Genomics, 2011).
# Out of some 350,000 compounds screened, about 1,600 (0.46%) were called active.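 How the source made its calls: active means activation of at least 50%, plus an integration ratio under a set limit after plate pattern correction; inactive means the rest.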 What follows is part of a selection rich in actives, with near analogues and random picks from the rest.
# Tested on: CRF-binding protein / CRF receptor 2 complex (human)
# Assay: activators of CRF-R2 with CRF-BP – cell-based, HEK293, calcium dye fluorescence, uHTS, primary screen (AID 588473);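 further: plate controls were neutral control wells without compound for no effect and CRF at EC100 for full effect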
# Settings: calcium dye fluorescence (FLIPR), at 13.2 µM, stronger effect = higher value, percent of saturating CRF peptide response
row,Structure (SMILES),activation
1,CN(C)S(=O)(=O)c1ccc(C(=O)NCC2(N3CCOCC3)CCCCC2)cc1,0.88% (inactive)
2,CCOc1ccc2nc(NCCNC(=O)C(C)(C)C)c(C)cc2c1,0.31% (inactive)
3,O=C(O)/C=C/c1ccc(S(=O)(=O)N2CCCCCC2)cc1,-6.06% (inactive)
4,CCOC(=O)c1c(NC(C)=O)sc2c(O)c(Br)ccc12,1.34% (inactive)
5,Cc1cc(Cl)ccc1C(=O)C1CCCN(C(=O)c2ccc3c(c2)OCO3)C1 (stereo not drawn),-0.83% (inactive)
6,O=C(CCCN=C1NS(=O)(=O)c2ccccc21)OCC(=O)c1ccc(F)c(F)c1,62% (active)
7,CCOC(=O)Cc1cc(=O)[nH]c(=O)[nH]1,-0.34% (inactive)
8,Cc1cccn2c(=O)c(/C=C(\C#N)S(=O)(=O)c3ccc(Cl)cc3)c(N3CCC(C(N)=O)CC3)nc12,9.75% (inactive)
9,CCC1SC(CC)C(=O)N(CC(=O)NC2CCCCC2)C1=O (stereo not drawn),-0.56% (inactive)
10,Cc1ccc(CNC(=O)c2ccc3c(c2)S(=O)(=O)c2ccccc2C3=O)cc1,-0.74% (inactive)
11,O=C(Cc1ccc(Cl)cc1)NC(=S)Nc1ccccc1O,128% (active)
12,Cc1ccc(-n2c(C)cc(C(=O)CSc3nnc4ccccn34)c2C)cc1,-0.98% (inactive)
13,COc1ccccc1C(=O)Nc1ccccc1C(=O)Nc1ccccc1,0.57% (inactive)
14,O=C(O)c1ccc(S(=O)(=O)c2ccccc2)s1,0.6% (inactive)
15,COC(=O)C1=C(C(=O)c2ccc(C)cc2)C(c2ccccc2)n2nnnc2N1 (stereo not drawn),-0.02% (inactive)
16,CCCCCCCCCCCCN1C(=O)CSC1c1cccnc1 (stereo not drawn),1.06% (inactive)
17,O=C(CN(c1cc(C(F)(F)F)ccc1Cl)S(=O)(=O)c1ccccc1)NCc1cccnc1,1.6% (inactive)
18,O=C(c1cccs1)N1CCCC(c2nc(-c3ccc(F)cc3)no2)C1 (stereo not drawn),-3.55% (inactive)
19,COc1ccc(C(=O)NC(=S)NNC(=O)c2c(-c3ccccc3)noc2C)cc1,99.3% (active)
20,CCC(=O)Nc1cc(C(F)(F)F)ccc1N1CCCC1,-0.05% (inactive)
21,CC1(C)C2CCC13CS(=O)(=O)NC3C2 (stereo not drawn),-2.27% (inactive)
22,Cc1noc(C)c1COc1ccc(C(=O)NCCOc2ccccc2)cc1,3.12% (inactive)
23,COc1cc(OC)cc(C(=O)NC(C(=O)N2CCC2)C(C)C)c1 (stereo not drawn),2.01% (inactive)
24,Cc1ccnc2nc(C(=O)OCC(=O)N(CC(C)C)CC(C)C)nn12,3.18% (inactive)
25,CCCCCC(=O)NC(=S)NNC(=O)c1ccc([N+](=O)[O-])cc1,96.3% (active)
26,CCOc1ccccc1N1CN(Cc2ccccc2)CNC1=S,-0.43% (inactive)
27,CSc1cccc(NC(=O)CN2C(=O)COc3ccc(S(=O)(=O)N4CCOCC4)cc32)c1,-1.06% (inactive)

row,Structure (SMILES),activation
1,Cn1c(SCC(=O)N2CCCc3ccccc32)nc2ccccc2c1=O,3.16% (inactive)
2,CC1=CC2=NC(=O)/C(=C/c3coc4ccccc4c3=O)C(=N)N2O1,147% (active)
3,O=C(N/N=C/c1cc(Br)c(O)c([N+](=O)[O-])c1)C(O)(c1ccccc1)c1ccccc1,-0.94% (inactive)
4,COc1ccccc1N(CC(=O)N1CCCCC1)S(=O)(=O)c1ccccc1,59.4% (active)
5,Cc1nn(C)c(C)c1C(C)NC(=O)c1ccc(OC2CCN(Cc3ccccn3)CC2)cc1 (stereo not drawn),3.71% (inactive)
6,CCCC(=O)Nc1ncnc2c1ncn2[C@@H]1O[C@@H]2OP(=O)(O)OC[C@H]2[C@H]1OC(=O)CCC,-0.33% (inactive)
7,CCOC(=O)C1=C(N)N2C(=O)C(C)SC2=C(C(=O)OCC)C1c1cc(OC)c(OC)c(OC)c1 (stereo not drawn),-0.18% (inactive)
8,COc1cc(CNCc2ccc3c(c2)OCO3)c([N+](=O)[O-])cc1OC,-1.29% (inactive)
9,C[C@H]1CN([C@@H](C)CO)C(=O)Cc2cc(NC(=O)Cc3ccccc3)ccc2O[C@H]1CN(C)S(=O)(=O)c1cccs1,0.76% (inactive)
10,Cc1cccn2c(=O)c3cc(C(=O)NCCN4CCOCC4)c(=N)n(Cc4cccnc4)c3nc12,-0.12% (inactive)
11,CCCS(=O)(=O)N1CCCC(C(=O)NCCN2CCCCC2C)C1 (stereo not drawn),2.69% (inactive)
12,O=C(/C=C/c1ccc(N2CCOCC2)cc1)c1ccccc1,89.1% (active)
13,Clc1ccc2c(c1)C1=C(C(c3ccncc3)O2)C(c2ccc(Br)cc2)n2ncnc2N1 (stereo not drawn),0.45% (inactive)
14,Cc1cccn2c(=O)c3cc(C#N)c(=NC(=O)c4cccnc4)n(CC4CCCO4)c3nc12 (stereo not drawn),56.4% (active)
15,COc1ccc(NC(C(=O)Nc2cccc(C(C)=O)c2)c2ccccc2)cc1 (stereo not drawn),-0.34% (inactive)
16,C=C(C)CSc1nc(N)c2c3c(sc2n1)CCC3,155% (active)
17,CCOC(=O)c1ccc(N/C(=N/S(=O)(=O)c2ccccc2)c2ccccc2)cc1,-1.91% (inactive)
18,Cc1cc(C)c(S(=O)(=O)Nc2c(C)n(C)n(-c3ccccc3)c2=O)cc1[N+](=O)[O-],-0.78% (inactive)
19,Cc1nn(C)cc1/C=C1\CCC/C(=C\c2cn(C)nc2C)C1=O,0.2% (inactive)
20,COCCCNCC(=O)Nc1sc(C)c(C)c1C(=O)OC,-2.35% (inactive)
21,CCCS(=O)(=O)N1CCC(C(=O)NCCc2ccc(OC)c(OC)c2)CC1,-0.54% (inactive)
22,CCOc1cc(/C=C(\C#N)c2nc(-c3cccs3)c(NC(C)=O)s2)ccc1O,222% (active)
23,CCC(C)(C)NC(=O)/C=C/c1cc(OC)c(OC)c(S(=O)(=O)N2CCc3ccccc32)c1,3.27% (inactive)
24,O=c1c2cc(Br)ccc2nc(-c2cccc(Cl)c2)n1O,66.9% (active)
25,CCN(CC)c1ccc2cc(C(N)=O)/c(=N\NC(=O)c3ccncc3)oc2c1,264% (active)
26,CCOC(=O)[C@H]1[C@H]2COc3ccccc3[C@@H]2N2C(=O)CN(Cc3ccccc3)C(=O)[C@@]12C,-0.27% (inactive)
